Test results as given in PubChem BioAssay AID1851 (National Center for Advancing Translational Sciences (NCATS), 2009).
Several values for one entry are separate records, joined by “and”; a condition that tells them apart may be missing. Identical values can stand only once. The whole screen tested about 16,000 compounds, of which about 5,700 (36%) were called active. Roughly 24% stayed inconclusive and do not appear here. This is one part of the list. A number with no mark means an inactive call. Calls follow the shape of the dose curve; as a rule, active = well fitted curve in the direction sought with a large enough effect; inconclusive = small, poorly fitted or top-dose-only effect, or effect the other way; inactive = no such curve, though single readings can be large or run the other way.
% is scaled to controls: 0 for no effect and ±100 for the full control effect.

These molecules were tested against Cytochrome P450 1A2 (Homo sapiens) (UniProt P05177) (assay: Cytochrome panel assay with activity outcomes). Conditions: recombinant CYP, pro-luciferin dealkylation, luminescence, p450-cyp1a2; series mostly up to 57.1 µM.
Chain of Cytochrome P450 1A2 (Homo sapiens) (P05177 whole entry, looked up): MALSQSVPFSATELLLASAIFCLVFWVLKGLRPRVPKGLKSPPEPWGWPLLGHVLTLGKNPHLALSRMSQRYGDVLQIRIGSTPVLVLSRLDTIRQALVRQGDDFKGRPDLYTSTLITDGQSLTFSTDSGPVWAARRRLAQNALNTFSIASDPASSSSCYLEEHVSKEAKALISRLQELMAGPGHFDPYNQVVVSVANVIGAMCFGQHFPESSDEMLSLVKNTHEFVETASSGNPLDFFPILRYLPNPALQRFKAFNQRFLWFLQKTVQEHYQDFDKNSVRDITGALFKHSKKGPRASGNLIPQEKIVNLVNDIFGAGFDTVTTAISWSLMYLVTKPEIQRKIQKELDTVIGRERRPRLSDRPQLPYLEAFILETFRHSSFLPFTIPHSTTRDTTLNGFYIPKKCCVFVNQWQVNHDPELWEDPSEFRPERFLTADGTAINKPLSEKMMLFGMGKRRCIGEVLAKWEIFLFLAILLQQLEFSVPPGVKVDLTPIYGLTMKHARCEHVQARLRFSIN
`COc1ccc(/C=C2\CCCC3C2=NN(C(=O)c2ccco2)C3c2ccc(OC)c(OC)c2)cc1OC` (stereo not drawn) was tested, and the AC50 was “inactive”.
For `Fc1ccc(-c2cnc(-c3cccs3)o2)cc1`, the AC50 was 2.82 µM (active).
Work on `C[C@H]1COC(=O)[C@H]2CCCN2C(=O)[C@@H](C)COC(=O)[C@H](Cc2ccccc2)NC1=O` yielded an activity, negative = inhibition of -1.22% [at 11.4 µM].
With `O=C(c1ccc([N+](=O)[O-])cc1)n1nc(-c2ccccc2)nc1NCc1ccccc1` the AC50 was 7.08 µM (active).
For `COC(=O)c1ccc(-n2cncn2)c(F)c1`, the AC50 was 0.708 µM (active).
`CCCc1nnc(NC(=O)Cn2cnc3ccccc3c2=O)s1` was tested, and the AC50 was “inactive”.
In the case of `Cc1ccc(NC(=S)N2CCN(C3CCCCC3)CC2)cc1`, the AC50 is reported as “inactive”.
For `CCN(CC)CC[n+]1ccc2c(C)c3[nH]c4ccc(O)cc4c3c(C)c2c1`, the AC50 was 3.16 µM (active).
With `O=C(Cc1ccccc1)N/N=C\c1ccc(Br)o1` the AC50 was 4.47 µM (active).
`NCCC(=O)NCCc1cnc[nH]1` was tested, and the AC50 was “inactive”.
In the case of `CCC(C(=O)NC(C)(C)C)N(C(=O)Cn1nnc(-c2cccs2)n1)c1cnc2ccccc2c1` (stereo not drawn), the AC50 is reported as “inactive”.
With `Clc1cccc(Cl)c1NC1=NCCN1` the AC50 was “inactive”.
In the case of `Cc1ccccc1NC(=O)c1cnc(Nc2nc3ccccc3s2)nc1C`, the AC50 is reported as “inactive”.
`Cc1cc(C)n(-c2ccc(Cl)c(C(=O)O)n2)n1` was tested, and the AC50 was “inactive”.
With `COc1ccc(O[C@H]2C=C[C@@H](c3ccccc3)O[C@@H]2CON=C(C)C)cc1` the activity, negative = inhibition was -2.27% [at 11.4 µM].
For `CC(=O)Oc1ccc(C(c2ccc(OC(C)=O)cc2)c2ccccn2)cc1`, the AC50 was “inactive”.
With `COc1ccc2[nH]cc(CCNc3nc(-c4ccccc4OC)nc4ccccc34)c2c1` the AC50 was 6.31 µM (active).
`Oc1ccc(-c2nc(-c3ccc(F)cc3)c(-c3ccncc3)[nH]2)cc1` was tested, and the AC50 was 15.8 µM (active).
For `c1ccc(CCc2nc(-c3ccccc3)no2)cc1`, the AC50 was 2.82 µM (active).
For `COc1nc(C)nc(Cl)c1NC1=NCCN1`, the AC50 was “inactive”.
For `Cc1cc(N)n(-c2ccc3ccccc3c2)n1`, the AC50 was 2 µM (active).
With `CCOc1ccc(NC(=O)CSc2nc(C)c3c(c2C#N)CCCC3)cc1` the AC50 was 2 µM (active).
For `O=[N+]([O-])c1ccc(N2CCCCC2)c(Cl)c1N1CCCCC1`, the AC50 was 2 µM (active).
In the case of `C/C(CCN1CCCc2nc(C)c(C)cc21)=N\O[C@@H](C)c1cn([C@H](CO)Cc2ccccc2)nn1`, the activity, negative = inhibition is reported as -5.46% [at 11.4 µM] and -2.73% [at 11.4 µM].
`CC(C)N(CCNC(=O)C1CCN(S(=O)(=O)N2CCOCC2)CC1)Cc1ccccc1` was tested, and the AC50 was “inactive”.
In the case of `CCn1c(SCC(=O)c2ccc3ccccc3c2)nnc1-c1cccs1`, the AC50 is reported as 3.55 µM (active).
With `CN1C(=O)CC[C@@H]1c1cccnc1` the AC50 was “inactive”.
For `C=CCOc1ccccc1OC[C@H](O)CNC(C)C`, the AC50 was 5.01 µM (active).
In the case of `CCCS(=O)(=O)N1CCCC(C(=O)NCCCOC(C)C)C1` (stereo not drawn), the AC50 is reported as “inactive”.
With `Cc1ccc(S(=O)(=O)N(CC(=O)N/N=C/c2ccc(F)cc2)c2cccc3cccnc23)cc1` the AC50 was “inactive”.
With `CCCCCCCCCCCCCCCC(=O)NC(C)C` the AC50 was “inactive”.
With `O=c1c(-c2ccc(F)cc2)nc2cnc(Oc3cccc(Cl)c3)nc2n1C1CC1` the AC50 was 0.316 µM (active).
`COc1ccc(CCNC(=O)C2CCN(S(=O)(=O)N3CC(C)CC(C)C3)CC2)cc1OC` (stereo not drawn) was tested, and the AC50 was “inactive”.
`Cc1ccc(S(=O)(=O)c2cc(C#N)c(=O)[nH]c2N)cc1` was tested, and the AC50 was “inactive”.
Work on `CC(=O)[C@H]1CC[C@H]2[C@@H]3C=CC4=CC(=O)CC[C@@]4(C)[C@H]3CC[C@]12C` yielded an activity, negative = inhibition of -8.55% [at 25.6 µM].
`O=C(Cc1ccccc1)N/N=C/c1cc(Br)c(Br)o1` was tested, and the AC50 was 2.24 µM (active).
With `Cn1c(=O)c(-c2cc(F)cc(F)c2)nc2cnc(Oc3ccccc3)nc21` the AC50 was 2 µM (active).
With `CCCSC1=C(C#N)C(c2cccnc2)C(C(=O)OCC)=C(c2ccccc2)N1` (stereo not drawn) the AC50 was “inactive”.
With `O=C(O)CCCC[C@H]1CCSS1` the AC50 was “inactive”.
With `O=C(c1ccccc1)c1ccc(OCC(O)CN2CCN(Cc3ccccc3)CC2)cc1` (stereo not drawn) the AC50 was “inactive”.
In the case of `CC(C)C12CN3CC(C(C)C)(CN(C1)C3c1ccco1)C2=O` (stereo not drawn), the AC50 is reported as “inactive”.
With `O=c1cc(N2CCCCC2)c(-c2ccccc2)nn1Cc1ccccc1Cl` the AC50 was 1.26 µM (active).
With `COc1ccc(-c2csc3c2[N+]2=CCC=C2C3=O)cc1` the AC50 was 0.501 µM (active).
With `O=C(O)/C=C\c1ccc(O)c(O)c1` the AC50 was “inactive”.
For `CCN(CC)CC#CCOC(=O)[C@@](O)(c1ccccc1)C1CCCCC1`, the AC50 was 3.98 µM (active).
For `c1ccc(N2CCN(CCCOc3ccc4c(c3)OCO4)CC2)cc1`, the AC50 was 12.6 µM (active).
For `CCCNC(=O)Cn1cnc2sc(C(=O)Nc3ccc4c(c3)OCO4)c(C)c2c1=O`, the AC50 was “inactive”.
Work on `CN1CCN(c2nc3c(c(=O)n(C)c(=O)n3C)n2C)CC1` yielded an activity, negative = inhibition of -16.8% [at 2.29 µM].
In the case of `CNc1ccnc(-c2ccccc2OC)n1`, the AC50 is reported as 5.01 µM (active).
`O=C(O)c1cc2c(cc1S(=O)(=O)O)[C@H]1[C@@H]([C@H]3[C@H]2[C@@]2(Cl)C(Cl)=C(Cl)[C@]3(Cl)C2(Cl)Cl)[C@]2(Cl)C(Cl)=C(Cl)[C@@]1(Cl)C2(Cl)Cl` showed an activity, negative = inhibition of -14.5% [at 11.4 µM].
With `O=C(c1cc(-c2ccc(Cl)cc2Cl)on1)N1CCN(C(=O)c2ccco2)CC1` the AC50 was 15.8 µM (active).
With `CCOC(=O)c1[nH]c2cc3c(cc2c1NC(=O)CN1CCc2ccccc2C1)OCO3` the AC50 was 2.82 µM (active).
For `COCCn1c(=O)c(-c2cc(F)cc(F)c2)nc2cnc(Oc3ccccc3)nc21`, the AC50 was 5.01 µM (active).
With `O=C(O)C(Cc1ccccc1-c1ccccc1)C(=O)O` the activity, negative = inhibition was -6.71% [at 11.4 µM].
In the case of `CCOc1c2ccc(C(=O)NCc3ccc(OC(F)(F)F)cc3)cc2nn1C`, the AC50 is reported as 2.82 µM (active).
With `C/C(=N\OC(=O)NC1CCCCC1)c1sc(-c2ccccc2)nc1C` the AC50 was 7.08 µM (active).
For `COc1ccccc1OCCCCCc1c(C)n[nH]c1C`, the AC50 was 1.78 µM (active).
With `CC(C)NC(=O)N1CCC2(CC1)CCN(C(=O)c1cc(C(F)(F)F)cc(C(F)(F)F)c1)CC2` the AC50 was “inactive”.
`Cc1cnc(CNc2ncncc2-c2ccccc2C(F)(F)F)cn1` was tested, and the AC50 was “inactive”.
For `C/C(=N\NC(=O)CC1N=C(Cc2ccccc2)NNC1=O)c1ccc(Cl)cc1Cl` (stereo not drawn), the AC50 was “inactive”.
For `O=C(CCC1CCCCC1)Nc1c2c(nn1-c1ccc(F)cc1)CS(=O)(=O)C2`, the AC50 was “inactive”.
Work on `C[C@@H](C[C@H](N)C(=O)O)C(=O)O` yielded an activity, negative = inhibition of -18.7% [at 11.4 µM].
In the case of `Cc1cccc(N(NC(=O)C(C)(C)O)C(=O)c2ccccc2)c1`, the AC50 is reported as “inactive”.
